Results filed as inconclusive are left out. A call without a number means that no potency is given here. Calls of active or inactive are those of the source. Unless noted, calls come from the whole dose curve.
assay: qHTS assay to identify small molecule agonists of the endoplasmic reticulum stress response signaling pathway (AID 1159516; active = well fitted activation curve with a large enough effect in the signal ratio in the repeat runs, not every such curve was filed as active; the % refers to the signal ratio); settings: ESRE-bla HeLa, ER stress beta-lactamase reporter, 5 h; series mostly up to 61 µM
Outline: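 Fluorescence at 460 and 530 nm (405 nm excitation) reports beta-lactamase from an ER stress response element in HeLa cells treated 5 hr at 37 C.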

| Structure (SMILES) | outcome |
| --- | --- |
| c1ccc(Oc2ccccc2)cc1 | inactive |
| O=c1[nH]cnc2[nH]ncc12 | inactive |
| CCNc1ccccc1 | inactive |
| O=C1C(c2[nH]c3ccccc3c2O)=Nc2ccccc21 | inactive |
| CCCCOC(=O)c1ccc(N)cc1 | inactive |
| CCCOC(=O)c1ccccc1 | inactive |
| COC(=O)CCCC(=O)OC | inactive |
| CC(O)CC(C)(C)O (centres undefined) | inactive |
| CN(C)CCOC(=O)COc1ccc(Cl)cc1 | inactive |
| CN/C(=C\[N+](=O)[O-])NCCSCc1csc(CN(C)C)n1 | inactive |
| CC(=O)CC(C)(C)O | inactive |
| CC(C)=CCl | inactive |
| O=S(=O)(O)c1ccccc1 | inactive |
| COC(=O)c1cccnc1 | inactive |
| COc1ccc(OC)cc1 | inactive |
| O=C(O)c1ccc(C(=O)O)c(C(=O)O)c1 | inactive |
| CC(=O)c1ccc(O)cc1 | inactive |
| CCOC(=O)c1ccc(N)cc1 | inactive |
| COc1cc(OC)c(C(=O)CCCN2CCCC2)c(OC)c1 | inactive |

| Structure (SMILES) | outcome |
| --- | --- |
| CC(C)c1cccc(C(C)C)c1 | inactive |
| NCCNCCN | inactive |
| Cc1ccc(C(C)C)c(O)c1 | inactive |
| Cc1ccc([N+](=O)[O-])cc1S(=O)(=O)O | inactive |
| Cc1ccc2ncccc2c1 | inactive |
| CC(C)CC(=O)CC(C)CC(C)C (centres undefined) | inactive |
| OC1C(O)C(O)C(O)C(O)C1O (centres undefined) | inactive |
| O=C1CCCC1 | inactive |
| CCCCCCCC=O | inactive |
| CC(C)(C#N)c1cc(Cn2cncn2)cc(C(C)(C)C#N)c1 | inactive |
| CC(=O)OCc1ccco1 | inactive |
| CCCCCCCCCCCCCCCCO | inactive |
| Cc1ccc(S(=O)(=O)N=C=O)cc1 | inactive |
| O=S(=O)(O)c1ccc(N=Nc2c(O)ccc3cc(S(=O)(=O)O)ccc23)cc1 | inactive |
| CCc1ccccc1CC | inactive |
| Nc1nc(N)nc(-c2ccccc2)n1 | inactive |
| COc1ccc([N+](=O)[O-])cc1N | inactive |
| CC(C)CCCCCCCOC(=O)CCCCC(=O)OCCCCCCCC(C)C | inactive |
| CC1(C)CC(N)CC(C)(CN)C1 (centres undefined) | inactive |

assay: qHTS assay to identify small molecule agonists of the endoplasmic reticulum stress response signaling pathway - cell viability counter screen (AID 1159517); settings: ESRE-bla HeLa viability, CellTiter-Glo luminescence, 5 h; series mostly up to 61 µM; note: nearly all actives have a fitted effect of over 50% in size
Outline: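 ESRE-bla HeLa cells (1,500/well) were plated overnight at 37 C and exposed to compounds for 5 hr. After the 2 hr beta-lactamase substrate read, CellTiter-Glo went into the same wells, and luminescence was read after 30 min at room temperature.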

| Structure (SMILES) | Potency |
| --- | --- |
| c1ccc(Oc2ccccc2)cc1 | inactive |
| O=c1[nH]cnc2[nH]ncc12 | inactive |
| CCNc1ccccc1 | inactive |
| O=C1C(c2[nH]c3ccccc3c2O)=Nc2ccccc21 | inactive |
| CCCCOC(=O)c1ccc(N)cc1 | inactive |
| CCCOC(=O)c1ccccc1 | inactive |
| COC(=O)CCCC(=O)OC | inactive |
| CC(O)CC(C)(C)O (centres undefined) | inactive |
| CN(C)CCOC(=O)COc1ccc(Cl)cc1 | inactive |
| CN/C(=C\[N+](=O)[O-])NCCSCc1csc(CN(C)C)n1 | inactive |
| CC(=O)CC(C)(C)O | inactive |
| CC(C)=CCl | inactive |
| O=S(=O)(O)c1ccccc1 | inactive |
| COC(=O)c1cccnc1 | inactive |
| COc1ccc(OC)cc1 | inactive |
| O=C(O)c1ccc(C(=O)O)c(C(=O)O)c1 | inactive |
| CC(=O)c1ccc(O)cc1 | inactive |
| CCOC(=O)c1ccc(N)cc1 | inactive |

| Structure (SMILES) | Potency |
| --- | --- |
| COc1cc(OC)c(C(=O)CCCN2CCCC2)c(OC)c1 | inactive |
| CC(C)c1cccc(C(C)C)c1 | inactive |
| NCCNCCN | inactive |
| Cc1ccc(C(C)C)c(O)c1 | inactive |
| Cc1ccc([N+](=O)[O-])cc1S(=O)(=O)O | inactive |
| Cc1ccc2ncccc2c1 | inactive |
| CC(C)CC(=O)CC(C)CC(C)C (centres undefined) | inactive |
| OC1C(O)C(O)C(O)C(O)C1O (centres undefined) | inactive |
| O=C1CCCC1 | inactive |
| CCCCCCCC=O | inactive |
| CC(C)(C#N)c1cc(Cn2cncn2)cc(C(C)(C)C#N)c1 | inactive |
| CCCCCCCCCCCCCCCCO | inactive |
| Cc1ccc(S(=O)(=O)N=C=O)cc1 | inactive |
| O=S(=O)(O)c1ccc(N=Nc2c(O)ccc3cc(S(=O)(=O)O)ccc23)cc1 | inactive |
| CCc1ccccc1CC | inactive |
| Nc1nc(N)nc(-c2ccccc2)n1 | inactive |
| COc1ccc([N+](=O)[O-])cc1N | inactive |
| CC(C)CCCCCCCOC(=O)CCCCC(=O)OCCCCCCCC(C)C | inactive |

Reference: PubChem BioAssay (Tox21)
